# Results taken from PubChem BioAssay.
# Several values for one entry are separate records, joined by “and”; a condition that tells them apart may be missing. Identical values can stand only once. Inconclusive results are not listed. Activity calls are given as the source filed them.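 Rule for the calls, unless noted: active = normalized viability below 100% at a tested concentration; inactive = the rest.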
# Tests used:
# [1] = viability loss in pontine glioma line – cell-based, SU-DIPG-XXV, MIPE5.0, CellTiter-Glo, qHTS, dose response (AID 1347065; cut-off not given, nearly all actives have AC50 up to about 26 µM;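 note: cells exposed to compound for 48 hours before ATP readout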); settings: CellTiter-Glo ATP luminescence
# [2] = growth inhibition of DIPG cells – cell-based, MIPE4.0 library, CellTiter-Glo luminescence, qHTS (AID 1347066; cut-off not given, nearly all actives have AC50 up to about 30 µM;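 note: cells exposed to compound for 48 hours before readout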); settings: SU-DIPG-VI viability, CellTiter-Glo ATP luminescence
# [3] = growth inhibition of DIPG cells – cell-based, MIPE5.0 library, qHTS (AID 1347068; cut-off not given, nearly all actives have IC50 up to about 30 µM); settings: SU-DIPG-XXV viability
# [4] = viability loss with induced miR-34 in A549 – imaging, A549 dox-inducible miR-34, nuclei and caspase counts, primary screen (AID 1347080;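 active = compounds whose cell count with miR-34 switched on is under 0.7 times the count with it off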); settings: A549 miR-34 inducible, Hoechst nuclei count, 48 h
# [5] = compounds altering HSF1 focus formation in cells – imaging, Selleck Cancer Library (AID 1347162; in the data active = plate-normalised HSF1 focus index below about 0.46); settings: human cells, HSF1 nuclear foci imaging, at 10 µM; SSMD: measured here: HSF1 foci SSMD mean; cell count: measured here: cell number; plate-normalised HSF1 focus index: stronger effect = lower value
# [6] = MELAS cybrid and Rieske KO viability enhancers – cell-based, MELAS cybrids, Rieske KO mouse fibroblasts, CellTiter-Glo, primary screen (AID 1508586;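 active = mean z-score across replicates of 1.96 or higher in either the MELAS or the Rieske mutant cell line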;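 note: z relative to plate mean and SD of compound and empty wells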); settings: low glucose
# [7] = drug combination growth inhibition, ovarian cancer – cell-based, oncology-focused library, rucaparib conditional, profiling panel (AID 1508598); settings: patient-derived ovarian cancer cells, CellTiter-Glo viability, 144 h, stronger effect = lower value
# [8] = target: NAD(+) hydrolase SARM1 (Homo sapiens) (UniProt Q6SZW1); test: blocking NAD cleavage by SARM1 SAM-TIR – cell lysate, NAD-Glo luminescence (AID 1508614;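 active = compound whose remaining NAD level is above about 45 nM, limit read from the data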;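 note: higher remaining NAD means stronger inhibition of SARM1 NADase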); settings: SAM-TIR HEK293T lysate NADase, at 1 µM, stronger effect = higher value
# [9] = galactose survival enhancers in mitochondrial complex I cybrids – cell-based, galactose medium, ATP luminescence, primary screen (AID 1645843;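 active = z-score of at least 1.8 in each of two replicates, scored against plate mean and spread of sample wells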;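 note: positive z means more ATP and so rescue of galactose-driven cybrid death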); settings: complex I mutant cybrid cells, 72 h, stronger effect = higher value
# [10] = growth inhibition, single agent or in combination, cell-based, chromothripsis tumors, cisplatin or BGB combos (AID 1671449; in the data active = inhibition above about 80%;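 note: cells exposed for 96 hours; 0% = vehicle DMSO and 100% = killing by high DMSO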); settings: LFS_MB_P medulloblastoma cells
# [11] = growth inhibition, single agent and combos, cell-based, chromothripsis tumors, cisplatin or BGB combos (AID 1671450; in the data active = inhibition above about 80%;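 note: cells exposed to compound for four days; 0% = vehicle DMSO and 100% = cell killing by high DMSO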); settings: HDN33 neuroblastoma cells, stronger effect = higher value
# [12] = growth inhibition, single agents and combos, ICB984, cell-based, cisplatin or BGB combos, synergistic combos for chromothripsis tumors (AID 1671451; call rule not given here;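 note: cells exposed for 96 hours before readout; 0% = vehicle DMSO and 100% = killing by high DMSO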); settings: ICB984 medulloblastoma cells, drug combinations, stronger effect = higher value
# [13] = growth inhibition, single agents and combos, LFS_MB_1R, cell-based, cisplatin or BGB combos, synergistic combos for chromothripsis tumors (AID 1671452; in the data active = inhibition above about 80%;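 note: cells exposed for 96 hours before readout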); settings: LFS_MB_1R medulloblastoma cells, stronger effect = higher value
# [14] = growth inhibition, single agents and combos, HTB85, cell-based, BGB or cisplatin IC20 combos, synergistic combos for chromothripsis tumors (AID 1671453; in the data active = inhibition above about 80%;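 note: cells exposed for 96 hours before readout; 0% = vehicle DMSO and 100% = high DMSO killing control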); settings: HTB85 osteosarcoma cells, drug combinations, stronger effect = higher value
# [15] = growth inhibition, single agents and combos, CRL2098, cell-based, BGB or cisplatin IC20 combos, synergistic combos for chromothripsis tumors (AID 1671454; in the data active = inhibition above about 80%;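 note: cells exposed for 96 h before readout; 0% = vehicle DMSO and 100% = killing by high DMSO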); settings: CRL2098 osteosarcoma cells, drug combinations, stronger effect = higher value
# [16] = growth inhibition, single agents and combos, HD-MB03, cell-based, BGB or cisplatin IC20 combos, synergistic combos for chromothripsis tumors (AID 1671455; in the data active = inhibition above about 83%;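 note: 0% = vehicle DMSO and 100% = high DMSO as cytotoxic control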); settings: HD-MB03 medulloblastoma cells, stronger effect = higher value
# [17] = JHH-DIPG-1 glioma cell viability, MIPE5.0 library, CellTiter-Glo luminescence, qHTS (AID 1347067; cut-off not given, nearly all actives have AC50 up to about 26 µM;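 note: cells exposed to compound for 48 hours before readout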); settings: JHH-DIPG-1 glioma viability, CellTiter-Glo ATP luminescence
# [18] = target: Mitogen-activated protein kinase 7 (Homo sapiens) (UniProt Q13164); test: Gal4-ERK5 driven luciferase induction – cell-based, HTS, primary screen (AID 1508626;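 active = luciferase signal above three times the same-plate solvent-only control wells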;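 note: luciferase driven by Gal4-ERK5 fusion binding five Gal4 sites before minimal TATA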); settings: HeLa Gal4-ERK5 transactivation, 18 h, at 5 µM, stronger effect = higher value
# [19] = stronger effect = lower value, cell number ratio, induced over uninduced
# [20] = measured here: relative caspase fold change +Dox/-Dox
# [21] = measured here: total cells with miR-34 induction, stronger effect = lower value
# [22] = measured here: total cells without miR-34 induction
# [23] = MELAS cybrid survival, CellTiter-Glo 48 h, stronger effect = higher value
# [24] = Rieske KO mouse fibroblast survival, CellTiter-Glo 72 h
# [25] = measured here: combination with BGB IC40, at 0.05 µM
# NAD(+) hydrolase SARM1 (Homo sapiens), sequence (Q6SZW1 whole entry, looked up): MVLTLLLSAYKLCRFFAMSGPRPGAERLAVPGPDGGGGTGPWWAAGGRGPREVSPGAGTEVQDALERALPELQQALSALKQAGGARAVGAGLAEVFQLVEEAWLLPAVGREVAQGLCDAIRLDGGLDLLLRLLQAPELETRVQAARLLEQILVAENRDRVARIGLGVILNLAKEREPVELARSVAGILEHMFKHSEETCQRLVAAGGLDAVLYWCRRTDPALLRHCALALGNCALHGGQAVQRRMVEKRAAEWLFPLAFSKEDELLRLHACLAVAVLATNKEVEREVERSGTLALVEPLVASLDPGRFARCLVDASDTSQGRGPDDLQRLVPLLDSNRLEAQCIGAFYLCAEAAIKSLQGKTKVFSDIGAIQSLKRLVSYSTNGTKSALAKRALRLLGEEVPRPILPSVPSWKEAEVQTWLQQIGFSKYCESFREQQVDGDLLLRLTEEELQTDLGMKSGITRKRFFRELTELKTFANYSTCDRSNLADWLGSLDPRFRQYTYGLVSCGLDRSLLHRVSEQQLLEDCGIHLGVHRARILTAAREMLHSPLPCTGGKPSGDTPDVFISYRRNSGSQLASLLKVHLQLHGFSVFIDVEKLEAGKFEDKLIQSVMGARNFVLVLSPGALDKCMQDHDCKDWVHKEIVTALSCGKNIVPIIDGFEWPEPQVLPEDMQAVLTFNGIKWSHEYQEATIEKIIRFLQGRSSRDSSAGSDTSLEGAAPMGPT
# Mitogen-activated protein kinase 7 (Homo sapiens), sequence (Q13164 whole entry, looked up, the tested form may be a part): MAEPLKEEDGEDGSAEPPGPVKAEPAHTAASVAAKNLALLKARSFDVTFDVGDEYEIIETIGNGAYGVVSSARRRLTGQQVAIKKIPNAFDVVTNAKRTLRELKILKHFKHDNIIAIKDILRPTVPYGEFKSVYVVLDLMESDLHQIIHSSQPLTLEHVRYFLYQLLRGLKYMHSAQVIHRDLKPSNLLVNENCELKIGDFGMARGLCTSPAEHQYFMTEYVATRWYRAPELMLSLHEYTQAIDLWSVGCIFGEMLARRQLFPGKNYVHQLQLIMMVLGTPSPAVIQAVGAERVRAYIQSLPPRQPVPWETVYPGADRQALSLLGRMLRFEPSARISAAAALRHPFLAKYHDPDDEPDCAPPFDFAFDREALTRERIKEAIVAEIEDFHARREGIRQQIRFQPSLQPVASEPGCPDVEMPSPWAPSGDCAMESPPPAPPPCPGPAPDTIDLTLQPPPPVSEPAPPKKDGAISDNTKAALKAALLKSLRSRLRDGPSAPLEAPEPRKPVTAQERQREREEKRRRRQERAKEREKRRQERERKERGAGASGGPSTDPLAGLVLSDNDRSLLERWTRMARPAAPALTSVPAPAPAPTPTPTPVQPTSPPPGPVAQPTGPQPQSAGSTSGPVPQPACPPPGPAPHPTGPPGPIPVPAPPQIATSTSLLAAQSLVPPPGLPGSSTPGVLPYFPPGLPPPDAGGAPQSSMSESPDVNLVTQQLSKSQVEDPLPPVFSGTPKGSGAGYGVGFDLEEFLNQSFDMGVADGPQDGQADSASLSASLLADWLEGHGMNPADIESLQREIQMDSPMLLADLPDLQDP
compound,measurement,setting,value
O=NN(CCCl)C(=O)NC1CCCCC1,outcome,[1],inactive
same,outcome,[2],inactive
same,outcome,[3],inactive
same,fold change,[4]; [19],0.819 (inactive) and 0.861 (inactive)
same,fold change,[4]; [20],1.64 and 1.87
same,cell count,[4]; [21],7170 and 7550
same,cell count,[4]; [22],8750 and 8760
same,SSMD,[5],0.27
same,cell count,[5],6620
same,plate-normalised HSF1 focus index,[5],1.01 (inactive)
same,z-score,[6]; [23],-0.38 (inactive) and -0.0882 (inactive)
same,z-score,[6]; [24],0.628 and -0.815
same,viability,"[7]; at 0.000305 µM, OCI-C5x cells, with rucaparib 10 µM, 100% = cells with rucaparib alone",106% (inactive)
same,viability,"[7]; at 0.000305 µM, OCI-C5x cells, without rucaparib",116% (inactive)
same,viability,"[7]; at 0.000305 µM, OCI-P5x cells, with rucaparib 20 µM, 100% = cells with rucaparib alone",87.5% (active)
same,viability,"[7]; at 0.000305 µM, OCI-P5x cells, without rucaparib",105% (inactive)
same,viability,"[7]; at 0.00122 µM, OCI-C5x cells, with rucaparib 10 µM, 100% = cells with rucaparib alone",106% (inactive)
same,viability,"[7]; at 0.00122 µM, OCI-C5x cells, without rucaparib",123% (inactive)
same,viability,"[7]; at 0.00122 µM, OCI-P5x cells, with rucaparib 20 µM, 100% = cells with rucaparib alone",100% (active)
same,viability,"[7]; at 0.00122 µM, OCI-P5x cells, without rucaparib",107% (inactive)
same,viability,"[7]; at 0.00488 µM, OCI-C5x cells, with rucaparib 10 µM, 100% = cells with rucaparib alone",107% (inactive)
same,viability,"[7]; at 0.00488 µM, OCI-C5x cells, without rucaparib",120% (inactive)
same,viability,"[7]; at 0.00488 µM, OCI-P5x cells, with rucaparib 20 µM, 100% = cells with rucaparib alone",94.7% (active)
same,viability,"[7]; at 0.00488 µM, OCI-P5x cells, without rucaparib",109% (inactive)
same,viability,"[7]; at 0.0195 µM, OCI-C5x cells, with rucaparib 10 µM, 100% = cells with rucaparib alone",121% (inactive)
same,viability,"[7]; at 0.0195 µM, OCI-C5x cells, without rucaparib",122% (inactive)
same,viability,"[7]; at 0.0195 µM, OCI-P5x cells, with rucaparib 20 µM, 100% = cells with rucaparib alone",97.1% (active)
same,viability,"[7]; at 0.0195 µM, OCI-P5x cells, without rucaparib",116% (inactive)
same,viability,"[7]; at 0.0781 µM, OCI-C5x cells, with rucaparib 10 µM, 100% = cells with rucaparib alone",107% (inactive)
same,viability,"[7]; at 0.0781 µM, OCI-C5x cells, without rucaparib",121% (inactive)
same,viability,"[7]; at 0.0781 µM, OCI-P5x cells, with rucaparib 20 µM, 100% = cells with rucaparib alone",97.7% (active)
same,viability,"[7]; at 0.0781 µM, OCI-P5x cells, without rucaparib",112% (inactive)
same,viability,"[7]; at 0.313 µM, OCI-C5x cells, with rucaparib 10 µM, 100% = cells with rucaparib alone",113% (inactive)
same,viability,"[7]; at 0.313 µM, OCI-C5x cells, without rucaparib",119% (inactive)
same,viability,"[7]; at 0.313 µM, OCI-P5x cells, with rucaparib 20 µM, 100% = cells with rucaparib alone",103% (inactive)
same,viability,"[7]; at 0.313 µM, OCI-P5x cells, without rucaparib",119% (inactive)
same,viability,"[7]; at 1.25 µM, OCI-C5x cells, with rucaparib 10 µM, 100% = cells with rucaparib alone",115% (inactive)
same,viability,"[7]; at 1.25 µM, OCI-C5x cells, without rucaparib",125% (inactive)
same,viability,"[7]; at 1.25 µM, OCI-P5x cells, with rucaparib 20 µM, 100% = cells with rucaparib alone",90.9% (active)
same,viability,"[7]; at 1.25 µM, OCI-P5x cells, without rucaparib",108% (inactive)
same,viability,"[7]; at 5 µM, OCI-C5x cells, with rucaparib 10 µM, 100% = cells with rucaparib alone",118% (inactive)
same,viability,"[7]; at 5 µM, OCI-C5x cells, without rucaparib",124% (inactive)
same,viability,"[7]; at 5 µM, OCI-P5x cells, with rucaparib 20 µM, 100% = cells with rucaparib alone",97.4% (active)
same,viability,"[7]; at 5 µM, OCI-P5x cells, without rucaparib",125% (inactive)
same,remaining NAD,[8],10 nM (inactive)
same,z-score,[9],-0.495 (inactive)
same,inhibition,"[10]; at 0.5 µM, stronger effect = higher value",-24.1% (inactive) and -26.9% (inactive)
same,inhibition,"[10]; measured here: combination with BGB IC20, at 0.005 µM",-12.9% and -1.3%
same,inhibition,"[10]; measured here: combination with BGB IC40, at 0.005 µM",-38% and -34.1%
same,inhibition,[10]; [25],-45.8% and -16.7%
same,inhibition,"[10]; measured here: combination with cisplatin, at 0.5 µM, stronger effect = higher value",-40% and -38.1%
same,inhibition,"[10]; measured here: combination with cisplatin, at 5 µM, stronger effect = higher value",-6.56% and -25.7%
same,inhibition,"[11]; BGB combo, at 5 µM",-29.5% and -15.3%
same,inhibition,[11]; at 0.5 µM,-27.8% (inactive) and -8.82% (inactive)
same,inhibition,"[11]; cisplatin combo, at 5 µM",-16% and 13.3%
same,inhibition,"[11]; measured here: with BGB IC20 combination, at 0.5 µM",-31.2% and -14.7%
same,inhibition,"[11]; measured here: with cisplatin IC20 combination, at 0.5 µM",-22.8% and -17.6%
same,inhibition,"[11]; single agent, at 5 µM",-25.6% and 2.38%
same,inhibition,"[12]; BGB IC20 combo, at 0.005 µM",-12.5% and 2.61%
same,inhibition,"[12]; BGB IC40 combo, at 0.005 µM",-25.1% and -35.2%
same,inhibition,"[12]; BGB IC40 combo, at 0.05 µM",-15.4% and -60.7%
same,inhibition,[12]; at 0.5 µM,-38.4% (inactive) and -29.6% (inactive)
same,inhibition,"[12]; cisplatin combo, at 0.05 µM",-18.7% and -67%
same,inhibition,"[12]; cisplatin combo, at 0.5 µM",-33.8% and -42.1%
same,inhibition,"[12]; cisplatin combo, at 5 µM",-56.7% and -19.2%
same,inhibition,"[12]; measured here: 5 uM single agent, at 5 µM",-34.3% and -15.2%
same,inhibition,[13]; at 0.5 µM,-15.1% (inactive) and -17.6% (inactive)
same,inhibition,[13]; [25],-47.7% and -29.7%
same,inhibition,"[13]; measured here: combination with cisplatin, at 0.5 µM",-17.2% and -26.3%
same,inhibition,"[13]; measured here: combination with cisplatin, at 5 µM",-19.8% and 0.28%
same,inhibition,[14]; at 0.5 µM,-14.3% (inactive) and -7.5% (inactive)
same,inhibition,"[14]; measured here: with BGB IC20, at 0.5 µM",-27% and -24%
same,inhibition,"[14]; measured here: with BGB IC20, at 5 µM",-2.92% and -20.1%
same,inhibition,"[14]; measured here: with cisplatin IC20, at 0.5 µM",-13.8% and 2.41%
same,inhibition,"[14]; measured here: with cisplatin IC20, at 5 µM",-45.5% and 7.57%
same,inhibition,"[14]; single agent, at 5 µM",-16.4% and -4.13%
same,inhibition,[15]; at 0.5 µM,-30.9% (inactive) and -17.1% (inactive)
same,inhibition,"[15]; measured here: combination with BGB at IC20, at 0.5 µM",-24.6% and 7.17%
same,inhibition,"[15]; measured here: combination with cisplatin at IC20, at 0.5 µM",-72.6% and -17.3%
same,inhibition,[16]; at 0.5 µM,-11.2% (inactive) and -8.17% (inactive)
same,inhibition,"[16]; measured here: combo with BGB at IC20, at 0.5 µM",-11.5% and -2.92%
same,inhibition,"[16]; measured here: combo with cisplatin at IC20, at 0.5 µM",-6.91% and -12.4%
Cc1ccc(S(=O)(=O)NC(=O)NN2CC3CCCC3C2)cc1 (stereo unspecified),outcome,[1],inactive
same,outcome,[17],inactive
same,outcome,[3],inactive
same,fold change,[4]; [19],0.889 (inactive) and 0.88 (inactive)
same,fold change,[4]; [20],1.81 and 0.848 and 0.946
same,cell count,[4]; [21],8400 and 8080 and 10300
same,cell count,[4]; [22],9450 and 9180 and 11600
same,z-score,[6]; [23],-0.361 (inactive) and -0.892 (inactive) and 0.121 (inactive)
same,z-score,[6]; [24],0.53 and -0.111 and 0.139
same,remaining NAD,[8],10 nM (inactive)
same,luciferase signal,[18],36 AU (inactive)
same,z-score,[9],0.595 (inactive)
CC(C)[C@H](N)C(=O)OCCOCn1cnc2c(=O)[nH]c(N)nc21,outcome,[1],inactive
same,outcome,[17],inactive
same,outcome,[3],inactive
same,fold change,[4]; [19],0.847 (inactive)
same,fold change,[4]; [20],1.65
same,cell count,[4]; [21],9730
same,cell count,[4]; [22],11500
same,z-score,[6]; [23],0.38 (inactive) and 0.156 (inactive)
same,z-score,[6]; [24],0.16 and -0.416
same,remaining NAD,[8],10 nM (inactive)
same,luciferase signal,[18],32 AU (inactive)
same,z-score,[9],0.625 (inactive)
Cn1c(NCCN(CCO)CCCc2ccc([N+](=O)[O-])cc2)cc(=O)n(C)c1=O,outcome,[1],inactive
same,outcome,[17],inactive
same,outcome,[3],inactive
same,fold change,[4]; [19],0.987 (inactive) and 0.875 (inactive)
same,fold change,[4]; [20],1.91 and 1.23
same,cell count,[4]; [21],8810 and 9410
same,cell count,[4]; [22],8920 and 10800
same,z-score,[6]; [23],0.423 (inactive) and 0.101 (inactive)
same,z-score,[6]; [24],0.302 and -0.676
same,z-score,[9],0.115 (inactive) and 0.85 (inactive)
